# Rows were chosen to be rich in hits. Some 0.36% of all compounds tested hit in one or more screens of this group.
# Mm-Cpn inhibitor: blocks the Methanococcus maripaludis chaperonin Mm-Cpn; AID 504842; purified Mm-Cpn ATPase, ADP Transcreener TR-FRET; Potency, µM (top dose mostly 76.9 µM), without a hit: at the top dose activity, negative = inhibition, actives largely listed as inhibitors; actives 0.031% (n = 330,000); further: potency means the concentration at half of the fitted maximal effect; on the % scale 0 is the no-effect control and ±100 the full control effect; nearly all actives have a fitted effect of over 80% in size
#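 Purified archaeal Mm-CPN (25nM final) preincubated 10 min at 37degC with compound, then 10uM ATP for 30 min at 37degC; ADP measured by HTRF Transcreener TR-FRET; buffer 30 mM TRIS pH 7.4, 100mM KCl, 5mM MgCl2, 1mM DTT.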
# ERG-DNA inh: blocks human ERG Ets domain binding to DNA; P11308; fluorescence polarization, His-ERG Ets domain / labelled DNA; Potency, µM (titrated, usually from 76.9 µM), inactives show at the top dose FP activity, negative = inhibition, most hits filed as inhibitors; actives 0.028% (n = 370,000); active means well fitted inhibition curve with a large enough effect in the polarisation, with a control signal flat; the % refers to the polarisation;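 further: polarization taken with two DNA probes labelled with fluorescein and Texas red; potency means the concentration at half of the fitted maximal effect; % of control where 0% means no effect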
#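 His-tagged ERG Ets domain (1 uM in the protein solution; 300mM KCl, 50mM Tris-HCl, 1mM EDTA, 1mM DTT, pH 7.5) received compound, then a probe mix of 5 nM fluorescein-DNA and 100nM Texas-615-DNA. Fluorescence polarization was read for both dyes.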
# PTHR1 ag: activates the human parathyroid hormone receptor PTHR1. Q03431. HEK293 GP2 PTHR1 cells, GloSensor cAMP luminescence, 1 h. Potency, µM (doses to about 115 µM), inactives show at the top dose activation, actives largely listed as activators. actives 0.075% (n = 410,000); further: potency means the concentration at half of the fitted maximal effect; nearly all actives have a fitted effect of over 55% in size
# Target sequence (Q03431 whole entry, looked up): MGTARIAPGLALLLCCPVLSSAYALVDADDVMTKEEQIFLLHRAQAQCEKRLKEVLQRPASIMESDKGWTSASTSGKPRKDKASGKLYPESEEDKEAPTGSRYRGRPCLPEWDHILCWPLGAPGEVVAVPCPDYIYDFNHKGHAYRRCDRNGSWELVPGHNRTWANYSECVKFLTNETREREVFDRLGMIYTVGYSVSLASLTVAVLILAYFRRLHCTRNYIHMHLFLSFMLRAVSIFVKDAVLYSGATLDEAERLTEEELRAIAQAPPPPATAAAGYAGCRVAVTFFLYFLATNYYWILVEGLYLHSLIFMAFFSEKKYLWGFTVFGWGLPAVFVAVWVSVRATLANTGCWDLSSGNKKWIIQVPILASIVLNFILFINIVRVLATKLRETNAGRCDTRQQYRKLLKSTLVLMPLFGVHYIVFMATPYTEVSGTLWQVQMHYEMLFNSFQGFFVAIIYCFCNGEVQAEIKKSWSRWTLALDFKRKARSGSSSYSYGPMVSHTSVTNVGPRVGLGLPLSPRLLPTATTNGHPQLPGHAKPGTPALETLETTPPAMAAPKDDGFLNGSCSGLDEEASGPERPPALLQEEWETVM
#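 HEK-293-derived GP2 cells expressing PTHR1 and a GloSensor cAMP reporter, 3,000/well, plated overnight, given luciferin plus IBMX (each 0.5 mM as added) for 1 h at 37 °C, then compound for 1 h at 37 °C. Luminescence was read after 15 min at room temperature.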
# CCT chaperon mod: cytosolic chaperonin activity modulation | purified chaperonin ATPase assay, HTRF ADP detection, 30 min | actives 0.3% (n = 360,000) | activity change, % (test concentration not listed), hits read low; in the data active means activity change below about -30%; further: on the % scale 0 is the no-effect control and ±100 the full control effect
#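 We incubate TRiC, 40 or 20 nM final, with library compounds at 76 uM and 10 uM ATP for 30 min at 37 °C. ADP formed is detected with Transcreener HTRF reagents after 30 min at room temperature.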
# RGS4 inh: blocks human RGS4-accelerated GTP hydrolysis | actives 0.039% (n = 390,000) | Transcreener GDP fluorescence polarization, RGS4-accelerated GTP hydrolysis | Potency, µM (series often up to 114 µM), inactives show at the top dose activity change, negative = inhibition, actives largely listed as inhibitors; further: potency means the concentration at half of the fitted maximal effect; on the % scale 0 is the no-effect control and ±100 the full control effect; nearly all actives have a fitted effect of over 75% in size
#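 MLSMR compounds (23 nl, pin-transferred) preincubated 10 min at room temperature with a 500nM (2x) first reagent, then RGS4 at 900nM (2x) plus Transcreener GDP mix added; fluorescence polarization (620/688 nm) read before and after 90 min at 30 °C.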
# An asterisk follows results filed as active; i = inactive; ? = inconclusive; . = no result given; [ ] = another dose, or the depositor's remark. Unless noted, the call rests on the fitted dose curve; in most records, active means well fitted curve in the direction sought with a large enough effect; inconclusive means small, poorly fitted or top-dose-only effect, or another doubt; inactive means no such curve, though single readings can be large; an effect the other way counts as inactive or inconclusive.
SMILES,Mm-Cpn inhibitor,ERG-DNA inh,PTHR1 ag,CCT chaperon mod,RGS4 inh
CN(C)C(CNC(=O)c1cccc(S(=O)(=O)N2CCN(c3ccccc3)CC2)c1)c1ccccc1 (configuration not stated),.,2.9%,-33.5%,-45.7*,-5.4%
Nc1c(S(=O)(=O)O)cc(Nc2ccc(Nc3nc(Cl)nc(Nc4ccc(S(=O)(=O)O)cc4)n3)c(S(=O)(=O)O)c2)c2c1C(=O)c1ccccc1C2=O,.,.,.,.,18.9µM*
Cc1ccc(-n2nc(CO)c(C(=O)NC(C)CCCc3ccccc3)n2)cc1C (configuration not stated),.,-12.5%,-84.5%,.,11.1%
O=C1c2ccc([N+](=O)[O-])cc2S(=O)(=O)N1Cc1ccccc1,-0.3%,-15.6%,-30.0%,-2.3,-16.4%
Cc1ccc(S(=O)(=O)NCC(c2cccnc2)N2CCc3ccccc32)cc1 (configuration not stated),-0.1%,1.4%,-25.2%,-49.3*,-20.1%
O=[N+]([O-])c1cccc(-c2ccc(SCc3cccnc3)nn2)c1,-1.1%,-10.0%,-71.0%,-76.2*,3.0%
Nc1nnc(SC2CC(=O)N(c3ccccc3)C2=O)s1 (configuration not stated),0.2%,-3.2%,-17.3%[57.5 µM],-97.1*,?
COC(=O)c1ccc(Nc2ncnc3c2nc2n3CCCC2)cc1,.,4.2%,-5.2%,.,39.3%
O=C(NCCc1ccccc1)c1noc2c1CCc1ccccc1-2,0.6%,-4.2%,-6.0%[57.5 µM],1.1,-19.5%
COc1ccc(CNC(=O)Nc2cn(CC(C)C)c(=O)c3ccccc23)cc1,.,-1.1%,-2.6%,.,-26.5%
CCOC(=O)c1sc(NC(=S)NC(=O)c2ccc(OC)cc2)nc1C,-7.6%,-21.7%,i,-51.8*,-10.3%
O=C(Nc1cccc(Cl)c1)c1ccccc1,0.4%,0.3%,-73.2%,-0.3,9.3%
Nc1ccc(-c2nc3cc(N)ccc3s2)cc1,-15.6%,1.3%,-39.4%,-41.5*,-1.9%
Cc1[nH]nc2c1-c1nc3ccccc3nc1C(C)(C)C2,0.1%,-3.1%,28.2µM*,-3.4,19.5%
O=c1c2ccccc2c(C=NCCCN2CCOCC2)c(O)n1Cc1ccccc1,-0.1%,-5.3%,-6.3%[57.5 µM],2.2,-15.3%[11.4 µM]
CCOc1ccccc1CNC(=O)c1nc(-c2ccc(Cl)cc2)n2c1CCCCC2,.,-1.7%,5.7%,.,6.4%
O=C(Nc1ccc(Cl)cc1C(F)(F)F)c1cc(S(=O)(=O)NCc2ccccc2)ccc1F,.,0.3%,i,.,11.2%
COc1ccccc1N1CCN(Cc2nc(N)nc(Nc3ccc(C)c(Cl)c3)n2)CC1,-4.3%,-4.2%,-14.0%,-33.6*,-3.9%[11.4 µM]
Cc1ccc(C)c(N2CCN(S(=O)(=O)c3cc(C(=O)Nc4ccccc4C(F)(F)F)ccc3F)CC2)c1,.,11.2%,i,.,12.2%
COc1ccc(NC(=O)CSc2nnc(C)n2Cc2ccccc2)cc1,0.8%,-6.6%,i,-11.0,19.4%
COc1ccc(C(=O)NCC(=O)OCc2c(Cl)cccc2Cl)cc1OC,-0.1%,9.7%,i,-0.7,-36.6%
O=C(Nc1ccccc1)c1ccc(Br)c(S(=O)(=O)N2CCCCC2)c1,.,-0.8%,-93.7%,.,-23.9%
CCOc1ccc(CCNC(=O)c2cccc(N3CCCC3=O)c2)cc1OCC,-2.1%,-3.6%,i,-1.3,-33.9%
CC(=C/c1ccccc1)/C=N/Nc1nc(N2CCOCC2)nc(N2CCOCC2)n1,-0.9%,6.2%,i,-49.3*,-13.5%
CC(C)OC(=O)Nc1ccc(Oc2c(F)c(F)c(F)c(F)c2F)cc1,-1.5%,-5.6%,-13.1%[57.5 µM],-76.4*,4.0%
CC(C)CN1CCNC(=O)C1CC(=O)NCCc1ccc(C(F)(F)F)cc1 (configuration not stated),31.6µM*,9.0%,-8.7%,-1.4,-2.4%
Cc1ccc(NC(=O)OCCNC(=O)OC(C)C)cc1,0.3%,2.0%,-12.2%,-0.8,8.0%
COCCCN(Cc1ccco1)C(=O)c1cc2c(s1)-c1ccccc1OC2,.,-1.2%,-4.3%,.,1.3%
